Data taken from PubChem BioAssay (NCI).
This is part of a sample that, as a whole, favours compounds with a hit. Of some 79,000 tested, about 15% had one in any assay. Activity calls are given as the source filed them. Cut-off read from the data, not from the text of the source: active = growth inhibition above about 70%; inactive = the rest.

Legend:
[1] = NCI Yeast Anticancer Drug Screen. Data for the mec2-1 strain (AID 157); conditions: S. cerevisiae mec2-1 strain, hits give high values
In short: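 Each compound was tested on mec2-1 yeast, a strain altered in DNA damage repair or cell cycle control. Growth inhibition is reported relative to vehicle.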

[2] = NCI Yeast Anticancer Drug Screen. Data for the rad14 strain (AID 159);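 note: 0% = growth of vehicle-treated control cultures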; conditions: S. cerevisiae rad14 strain growth inhibition, hits give high values
In short: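 Test compounds were applied to a repair-deficient yeast strain. Its growth was then compared with that of cultures given vehicle alone, and inhibition was expressed relative to those controls.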

[3] = NCI Yeast Anticancer Drug Screen. Data for the sgs1 mgt1 strain (AID 161);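 note: 0% = growth of cultures given vehicle only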; conditions: S. cerevisiae sgs1 mgt1 strain, hits give high values
In short: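 Read-out: growth inhibition vs vehicle controls. Cells: mutant yeast strain deficient in DNA damage repair.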

[4] = NCI Yeast Anticancer Drug Screen. Data for the CLN2oe strain (AID 163);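 note: 0% = growth of vehicle-only control cultures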; conditions: S. cerevisiae CLN2oe strain, hits give high values
In short: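 First, the altered yeast strain was treated with each compound; second, its growth was measured; finally, inhibition was derived by comparison with vehicle controls.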

[5] = NCI Yeast Anticancer Drug Screen. Data for the cln2 rad14 strain (AID 165);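 note: 0% = growth equal to vehicle treated cultures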; conditions: S. cerevisiae cln2 rad14 strain, hits give high values
In short: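 Test compounds were added to cln2 rad14 yeast cultures; inhibition of growth was then determined by comparison with vehicle treatment.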

[6] = NCI Yeast Anticancer Drug Screen. Data for the bub3 strain (AID 167); conditions: S. cerevisiae bub3 mutant strain, hits give high values
In short: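 Yeast carrying a defined mutation is treated with each compound, and growth is compared with that of vehicle-exposed cells to give inhibition.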

[7] = NCI Yeast Anticancer Drug Screen. Data for the wt2 strain (AID 169);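 note: 0% = growth of vehicle-treated yeast cultures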; conditions: S. cerevisiae wt2 strain growth inhibition, hits give high values
In short: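 The panel's yeast strains carry defined changes in DNA repair or cell cycle genes. Each strain is grown with compound, and growth loss is scored relative to vehicle.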

[8] = NCI Yeast Anticancer Drug Screen. Data for the sgs1 strain (AID 173);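 note: 0% = growth of vehicle-only control cultures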; conditions: S. cerevisiae sgs1 mutant, hits give high values
In short: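 Vehicle-treated cultures served as reference for growth inhibition of a yeast strain altered in DNA damage repair or cell cycle control after compound exposure.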

[9] = NCI Yeast Anticancer Drug Screen. Data for the mlh1 rad18 strain (AID 175); conditions: S. cerevisiae mlh1 rad18 strain growth inhibition, hits give high values
In short: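 Inhibition values reflect reduced growth of mutant yeast versus vehicle-treated controls following compound exposure; the mutations affect DNA damage repair.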

[10] = NCI Yeast Anticancer Drug Screen. Data for the rad18 strain (AID 177); conditions: S. cerevisiae rad18 mutant growth inhibition, hits give high values
In short: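 Steps: expose repair-mutant yeast to compound; measure growth; express as inhibition relative to vehicle control.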

[11] = NCI Yeast Anticancer Drug Screen. Data for the rad52 strain (AID 147);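 note: 0% = growth of vehicle-treated control cultures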; conditions: S. cerevisiae rad52 mutant growth inhibition, hits give high values
In short: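 Inhibition of yeast growth, referenced to vehicle controls, was the measured output for a strain with defective DNA damage repair.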

[12] = NCI Yeast Anticancer Drug Screen. Data for the wt1 strain (AID 149);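 note: 0% = growth of vehicle-treated wt1 cultures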; conditions: S. cerevisiae wt1 strain (SPY 50644) growth inhibition, hits give high values
In short: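 wt1 yeast, compound-treated; % growth inhibition vs vehicle control.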

[13] = NCI Yeast Anticancer Drug Screen. Data for the rad50EPP+ strain (AID 151);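 note: 0% = growth of vehicle-treated control cultures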; conditions: S. cerevisiae rad50 mutant strain, hits give high values
In short: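 Genetically defined yeast (rad50EPP+, DNA damage repair alteration) is grown with compound, and inhibition of growth is expressed relative to vehicle-treated controls.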

[14] = NCI Yeast Anticancer Drug Screen. Data for the mgt1 strain (AID 153); conditions: S. cerevisiae mgt1 mutant growth inhibition, hits give high values
In short: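 In the mgt1 strain, test compounds were added and growth inhibition was determined relative to vehicle-treated controls.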

[15] = NCI Yeast Anticancer Drug Screen. Data for the rad50 strain (AID 155);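 note: 0% = growth of vehicle-only cultures of the same strain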; conditions: S. cerevisiae rad50 strain growth inhibition, hits give high values
In short: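 Genetically altered yeast (DNA repair pathway); compound treatment; growth inhibition vs vehicle ctrl.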

[16] = NCI Yeast Anticancer Drug Screen. Data for the mlh1 strain (AID 171);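 note: 0% = growth of vehicle-treated control cultures of the same strain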; conditions: S. cerevisiae mlh1 strain growth inhibition, hits give high values
In short: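 Inhibition values reflect reduced yeast growth in the presence of compound, referenced to vehicle controls, using a strain chosen for its alteration in DNA repair or cell cycle control.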

[17] = at 5.0 µM (retest, dose inferred, filed as 0.5)
[18] = at 50.0 µM (retest, dose inferred, filed as 5.0)

Measured: growth inhibition

COc1cc(NCc2ccc3nc(N)nc(N)c3c2C)cc(OC)c1OC
inactive: [1]; at 50.0 µM 54.6% | [2]; at 1.2 µM -2% | [2]; at 3.7 µM -6% | [2]; at 11.0 µM -8% | [2]; at 33.0 µM -5% | [2]; at 100.0 µM 43% | [3]; at 50.0 µM 0.6% | [4]; at 1.2 µM -8% | [4]; at 3.7 µM -18% | [4]; at 11.0 µM -17% | [4]; at 33.0 µM -16% | [4]; at 100.0 µM 30% | [5]; at 50.0 µM -1.2% | [6]; at 1.2 µM -13% | [6]; at 3.7 µM -15% | [6]; at 11.0 µM -15% | [6]; at 33.0 µM -24% | [6]; at 50.0 µM -46.8% | [6]; at 100.0 µM 43% | [7]; at 1.2 µM -4% | [7]; at 3.7 µM -5% | [7]; at 11.0 µM -7% | [7]; at 33.0 µM -2% | [7]; at 100.0 µM 46% | [8]; at 1.2 µM -2% | [8]; at 3.7 µM -2% | [8]; at 11.0 µM 5% | [8]; at 33.0 µM 22% | [9]; at 50.0 µM -74.6% | [10]; at 1.2 µM -6% | [10]; at 3.7 µM -2% | [10]; at 11.0 µM 1% | [10]; at 33.0 µM 20%
active: [1]; at 100.0 µM 95% | [8]; at 100.0 µM 75% | [10]; at 100.0 µM 77%

Nc1nc(F)nc2c1ncn2C1OC(COP(=O)(O)O)C(O)C1O (configuration not stated)
inactive: [11]; at 1.2 µM 2% | [11]; at 3.7 µM 5% | [11]; at 11.0 µM 12% | [11]; at 33.0 µM 22% | [11]; at 100.0 µM 52% | [12]; at 1.2 µM 1% | [12]; at 3.7 µM 1% | [12]; at 11.0 µM 2% | [12]; at 33.0 µM 5% | [12]; at 100.0 µM 2% | [13]; at 1.2 µM 3% | [13]; at 3.7 µM 12% | [13]; at 11.0 µM 26% | [13]; at 33.0 µM 43% | [13]; at 100.0 µM 67% | [14]; at 1.2 µM -3% | [14]; at 3.7 µM 0% | [14]; at 11.0 µM 2% | [14]; at 33.0 µM 5% | [14]; at 100.0 µM 12% | [15]; at 1.2 µM 3% | [15]; at 3.7 µM 9% | [15]; at 11.0 µM 18% | [15]; at 33.0 µM 32% | [15]; at 50.0 µM 11.1% | [15]; at 100.0 µM 61% | [1]; at 1.2 µM 1% | [1]; at 3.7 µM 7% | [1]; at 11.0 µM 13% | [1]; at 33.0 µM 27% | [1]; at 50.0 µM 4.2% | [2]; at 1.2 µM -1% | [2]; at 3.7 µM -2% | [2]; at 11.0 µM 2% | [2]; at 33.0 µM 5% | [2]; at 100.0 µM 19% | [3]; at 50.0 µM -1.15% | [4]; at 1.2 µM -4% | [4]; at 3.7 µM -5% | [4]; at 11.0 µM -5% | [4]; at 33.0 µM -5% | [4]; at 100.0 µM -2% | [5]; at 50.0 µM -3.75% | [6]; at 1.2 µM -8% | [6]; at 3.7 µM -8% | [6]; at 11.0 µM -3% | [6]; at 33.0 µM -10% | [6]; at 50.0 µM -29.9% | [6]; at 100.0 µM -1% | [8]; at 1.2 µM 18% | [8]; at 3.7 µM 30% | [8]; at 11.0 µM 39% | [8]; at 33.0 µM 47% | [8]; at 100.0 µM 53% | [9]; at 50.0 µM -26.4%
active: [1]; at 100.0 µM 87%

Cc1cc(C(C)(C)CC(C)(C)C)cc(O)c1O
inactive: [11]; at 1.2 µM 12% | [11]; at 3.7 µM 34% | [12]; at 1.2 µM -19% | [12]; at 3.7 µM 9% | [13]; at 1.2 µM 44% | [13]; at 3.7 µM 69% | [14]; at 1.2 µM 23% | [14]; at 3.7 µM 40% | [15]; at 1.2 µM -7% | [15]; at 3.7 µM 12% | [15]; at 11.0 µM 69% | [1]; at 1.2 µM 29% | [1]; at 3.7 µM 37% | [2]; at 1.2 µM -7% | [2]; at 3.7 µM 9% | [3]; [17] 4% | [4]; at 1.2 µM 2% | [4]; at 3.7 µM 35% | [5]; [17] 37% | [6]; at 1.2 µM 1% | [6]; at 3.7 µM 19% | [6]; [17] 21% | [7]; at 1.2 µM 2% | [7]; at 3.7 µM 27% | [7]; at 100.0 µM 54% | [16]; at 1.2 µM 6% | [16]; at 3.7 µM 20% | [8]; at 1.2 µM 14% | [8]; at 3.7 µM 35% | [10]; at 1.2 µM 5% | [10]; at 3.7 µM 23%
active: [11]; at 11.0 µM 77% | [11]; at 33.0 µM 96% | [11]; at 100.0 µM 98% | [12]; at 11.0 µM 70% | [12]; at 33.0 µM 94% | [12]; at 100.0 µM 98% | [13]; at 11.0 µM 79% | [13]; at 33.0 µM 83% | [13]; at 100.0 µM 88% | [14]; at 11.0 µM 87% | [14]; at 33.0 µM 97% | [14]; at 100.0 µM 98% | [15]; [17] 95% | [15]; at 33.0 µM 93% | [15]; [18] 99% | [15]; at 50.0 µM 92% | [15]; at 100.0 µM 97% | [1]; [17] 97% | [1]; at 11.0 µM 72% | [1]; at 33.0 µM 95% | [1]; [18] 100% | [1]; at 50.0 µM 91.9% | [1]; at 100.0 µM 99% | [2]; at 11.0 µM 80% | [2]; at 33.0 µM 93% | [2]; at 100.0 µM 97% | [3]; [18] 97% | [4]; at 11.0 µM 81% | [4]; at 33.0 µM 97% | [4]; at 100.0 µM 98% | [5]; [18] 95% | [6]; at 11.0 µM 74% | [6]; at 33.0 µM 97% | [6]; [18] 99% | [6]; at 100.0 µM 98% | [7]; at 11.0 µM 71% | [7]; at 33.0 µM 89% | [16]; at 11.0 µM 85% | [16]; at 33.0 µM 88% | [16]; at 100.0 µM 99% | [8]; at 11.0 µM 82% | [8]; at 33.0 µM 92% | [8]; at 100.0 µM 97% | [9]; [17] 83% | [9]; [18] 100% | [9]; at 50.0 µM 92% | [10]; at 11.0 µM 88% | [10]; at 33.0 µM 96% | [10]; at 100.0 µM 98%
